Results as given in PubChem BioAssay.

Experiment: binders of probe aFST on microarray, primary screen, stem cell growth factor project, biochemical, small-molecule microarray, fluorescence 635/667 (AID 1086);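 note: score merges 667 nm fluorescence with signal-to-noise of each printed compound spot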
Details: higher = more signal

For `CCOC(=O)C[C@H]1[C@H](OC(=O)Cc2ccc3c(c2)OCO3)[C@@H](NC(=O)c2ccc3ccccc3c2)c2cc(OCCCO)ccc2N1C(=O)Cc1ccc(OC)cc1`, which composite z-score is on record?
The composite z-score was 0.533.

Which composite z-score does the source give for `O=C(NCc1ccccc1)c1ccc(Br)cc1[N+](=O)[O-]` here?
Its composite z-score is 0.514.

For `CC(C)(C)OC(=O)CC[C@]1(C(=O)N2CCCCC2)N=C(c2ccc(OCCCO)cc2)O[C@H]1c1ccccc1`, which composite z-score is on record?
Its composite z-score is 0.772.

With `C=CCNC(=O)[C@@H]1[C@H]2C(=O)O[C@H](c3ccccc3)[C@H](c3ccccc3)N2[C@H](c2ccc(OCCO)cc2)[C@@]12C(=O)N(C(=O)OCCOC)c1ccc(C#CC3(O)CCCCCC3)cc12` as the molecule, how does the composite z-score read?
The composite z-score was 0.624.

Which composite z-score does the source give for `CCCC=C(CCC)[C@@H](NS(=O)(=O)c1ccc(C(F)(F)F)cc1)c1ccc(-c2ccccc2)cc1` here?
Its composite z-score is 1.38.

With `NC(=O)NCC#Cc1ccc2c(c1)[C@]1(C(=O)N2)[C@H](C(=O)N2CCCCCCC2)[C@H]2C(=O)O[C@H](c3ccccc3)[C@H](c3ccccc3)N2[C@@H]1c1ccccc1OCCO` as the molecule, how does the composite z-score read?
The composite z-score was 3.38.

With `C=C[C@H](OC)[C@@H](OC(=O)Nc1ccc(SC)cc1)c1ccc(O)c(F)c1` as the molecule, how does the composite z-score read?
The composite z-score was -0.212.

For `CO[C@H]1COC(=O)CC=C[C@H](C)COC(=O)[C@@H](OCc2ccccc2)C=C[C@@H]1C`, which composite z-score is on record?
Its composite z-score is -0.0875.

Which composite z-score does the source give for `CC(C)C[C@@H]1NC(=O)[C@H]2C[C@@H](C(=O)NCCCCCC[N+](C)(C)C)[C@@H](c3ccc(O)cc3)N2C1=O` here?
The composite z-score was 0.0716.

Which composite z-score does the source give for `CO[C@H]1COC(=O)[C@@H](C)NC(=O)CC=C[C@@H](C)[C@H](OC)COC(=O)CC=C[C@@H]1C` here?
The composite z-score was -0.0849.

Which composite z-score does the source give for `C=CC[C@@]12N=C(c3ccc(OCCCO)cc3)O[C@@H]1c1ccccc1CN(Cc1ccccc1)C2=O` here?
Its composite z-score is 0.15.

For `COc1ccc([Si](C)(C)[C@@H]2[C@@H](CC(=O)N(CCO)Cc3ccccc3)O[C@]3(C(=O)N(Cc4cccc(N5CCC5=O)c4)c4ccccc43)[C@H]2C)cc1`, which composite z-score is on record?
Its composite z-score is 0.147.

Which composite z-score does the source give for `CN(C)CCCC[C@@H]1NC(=O)[C@@H]2C[C@H](C(=O)O)[C@H](c3ccc(O)cc3)N2C1=O` here?
Its composite z-score is 0.212.

For `CCOC(=O)C1=CCC(c2cccc3ccccc23)N(S(=O)(=O)c2ccc(C)cc2)C1` (stereo unspecified), which composite z-score is on record?
Its composite z-score is 0.95.

With `CO[C@@H]1COC(=O)CC=C[C@@H](C)[C@H](OC)COC(=O)CC=C[C@H]1C` as the molecule, how does the composite z-score read?
The composite z-score was 0.169.

For `C=C(COC)/C(=C/C[C@H](OC(C)=O)c1ccc(OCCO)cc1)c1cnc2ccccc2c1`, which composite z-score is on record?
Its composite z-score is 0.372.

Which composite z-score does the source give for `CO[C@H]1O[C@H](CO)[C@@H](OC(=O)Nc2ccc(Oc3ccccc3)cc2)[C@H](OC(=O)Nc2ccccc2-c2ccccc2)[C@H]1OC(=O)Nc1ccccc1-c1ccccc1` here?
The composite z-score was 0.33.

For `CCC1=C2CN(Cc3ccccc3Br)[C@@H]([C@@H](O)Cc3ccccc3)C2C=CCC1` (stereo partly specified), which composite z-score is on record?
The composite z-score was 0.788.

Which composite z-score does the source give for `[N-]=[N+]=NCc1ccccc1C[C@@]1(C(=O)N2CCOCC2)N=C(c2ccc(OCCCO)cc2)O[C@@H]1c1ccccc1N=[N+]=[N-]` here?
The composite z-score was 0.889.

With `C=CC(=O)O[C@@H](Cc1ccccc1)[C@H]1C2C=CCCC=C2CN1Cc1cccc(Cl)c1` (stereo partly specified) as the molecule, how does the composite z-score read?
The composite z-score was -0.254.

With `NC(=O)[C@H]1[C@@H]2C(=O)O[C@@H](c3ccccc3)[C@@H](c3ccccc3)N2[C@@H](c2ccc(O)cc2)[C@]12C(=O)Nc1ccc(C#CCCO)cc12` as the molecule, how does the composite z-score read?
The composite z-score was -0.605.

Which composite z-score does the source give for `NC(=O)NCC#Cc1ccc2c(c1)[C@]1(C(=O)N2)[C@H](C(N)=O)[C@H]2C(=O)O[C@H](c3ccccc3)[C@H](c3ccccc3)N2[C@@H]1c1ccccc1OCCO` here?
Its composite z-score is 0.597.

Which composite z-score does the source give for `C=CC[C@]1(C(N)=O)N=C(c2ccc(OCCCO)cc2)O[C@H]1c1ccccc1CN=[N+]=[N-]` here?
The composite z-score was 0.326.

With `C[N+](C)(C)CCCCNC(=O)[C@@H]1C[C@@H]2C(=O)N3CCC[C@H]3C(=O)N2[C@@H]1c1cccc(OCCO)c1` as the molecule, how does the composite z-score read?
Its composite z-score is 0.209.

Which composite z-score does the source give for `O=C1O[C@H](c2ccccc2)[C@H](c2ccccc2)N2[C@H]1[C@@H](C(=O)Nc1nc3ccccc3s1)[C@]1(C(=O)Nc3ccc(C#CC4(O)CCCCCC4)cc31)[C@H]2c1ccc(O)cc1` here?
The composite z-score was 0.668.

Which composite z-score does the source give for `COc1ccc(C(O)C2C=CC3C(=O)N(C)C(=O)C3N2N2CCCCC2)cc1OCc1ccccc1` (stereo unspecified) here?
Its composite z-score is 0.994.

For `CC1=C([C@H](O)CCc2ccccc2)[C@H](CO)[C@@H]2C(=O)N(Cc3ccccc3)C(=O)[C@@H]2C1`, which composite z-score is on record?
Its composite z-score is 0.0747.

With `C=C[C@H](OC)[C@@H](OC(=O)Nc1ccc(SC)cc1)c1ccc(OC)c(O)c1` as the molecule, how does the composite z-score read?
The composite z-score was -0.595.

Which composite z-score does the source give for `CC(C)(C)OC(=O)CC[C@@]1(C(=O)NCc2ccccc2)N=C(c2ccc(OCCCO)cc2)O[C@@H]1c1ccccc1` here?
Its composite z-score is 1.14.

Which composite z-score does the source give for `O=C1c2ccccc2[C@](Cc2ccccc2I)(C(=O)NCC(F)(F)F)[C@H](c2ccc(CO)cc2)N1Cc1ccccc1C(F)(F)F` here?
Its composite z-score is 1.16.

With `C=CCC(OC(C)=O)[C@@H]1[C@@H](N(Cc2cccc3ccccc23)C(=O)Cc2ccc(F)cc2)c2cc(OCCCO)ccc2N1C(=O)Cc1ccc2ccccc2c1` (stereo partly specified) as the molecule, how does the composite z-score read?
Its composite z-score is -0.299.

With `C=CCN1C(=O)[C@@]2(Cc3ccccc3)N=C(c3ccc(OCCCO)cc3)O[C@H]2c2ccccc21` as the molecule, how does the composite z-score read?
The composite z-score was 0.691.

For `Cc1ccc(N2C(=O)c3ccccc3[C@@H](C(=O)NCc3ccccc3)[C@@H]2c2ccc(CO)cc2)nc1`, which composite z-score is on record?
Its composite z-score is 0.174.

For `CO[C@H]1COC(=O)[C@H](C)COC(=O)[C@H](Cc2ccccc2)NC(=O)CC=C[C@H]1C`, which composite z-score is on record?
The composite z-score was 0.0716.

For `CN(C)CCCC[C@@H]1NC(=O)[C@@H]2C[C@H](C(=O)NCCCCCNC(=O)CS)[C@H](c3ccc(O)cc3)N2C1=O`, which composite z-score is on record?
Its composite z-score is -0.0694.

With `O=C1O[C@H](c2ccccc2)[C@H](c2ccccc2)N2[C@H]1[C@@H](C(=O)NC[C@H](O)c1ccccc1)[C@]1(C(=O)Nc3ccc(C#CC4=CCCCC4)cc31)[C@H]2c1ccc(OCCO)cc1` as the molecule, how does the composite z-score read?
Its composite z-score is 0.681.
